PubChem BioAssay AID1159580 (chemical genetic matrix, 2015)
Among all 5,500 compounds or so, about 2,000 (36%) were called active. Roughly 18% stayed inconclusive and do not appear here. Cut-off read from the data, not from the text of the source: active = normalized growth mostly below about 0.91 (no sharp cut-off); inconclusive = no clear call, values can overlap the other calls; inactive = mostly above about 0.92. The list shows a part of the results.

Assay: chemical genetic growth profiling, strain panel (AID 1159580);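 note: tested at 20 µM; growth read once vehicle control cultures reached saturation at 30 °C; 1 = growth at the plate median or of vehicle wells; lower values mean less growth of the strain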
Details: growth OD

Measured: normalized growth

O=[N+]([O-])/N=C1/NCCN1Cc1ccc(Cl)cc1
inactive: S. cerevisiae deletion strains, locus YAL013W, strain DEP1, stronger effect = lower value 0.994 | S. cerevisiae deletion strains, locus YBR021W, strain FUR4, stronger effect = lower value 0.992 | S. cerevisiae deletion strains, locus YBR229C, strain ROT2, stronger effect = lower value 0.968 | S. cerevisiae deletion strains, locus YCL029C, strain bik1, stronger effect = lower value 0.99 | S. cerevisiae deletion strains, locus YDL035C, strain GPR1, stronger effect = lower value 0.988 | S. cerevisiae deletion strains, locus YDL074C, strain BRE1, stronger effect = lower value 1.05 | S. cerevisiae deletion strains, locus YDL101C, strain DUN1, stronger effect = lower value 0.993 | S. cerevisiae deletion strains, locus YDL134C, strain PPH21, stronger effect = lower value 0.984 | S. cerevisiae deletion strains, locus YDL185W, strain tfp1, stronger effect = lower value 0.986 | S. cerevisiae deletion strains, locus YDL192W, strain arf1, stronger effect = lower value 0.993 | S. cerevisiae deletion strains, locus YDR101C, strain arx1, stronger effect = lower value 0.998 | S. cerevisiae deletion strains, locus YDR150W, strain NUM1, stronger effect = lower value 1 | S. cerevisiae deletion strains, locus YDR162C, strain NBP2, stronger effect = lower value 1.02 | S. cerevisiae deletion strains, locus YDR318W, strain mcm21, stronger effect = lower value 0.984 | S. cerevisiae deletion strains, locus YDR388W, stronger effect = lower value 0.994 | S. cerevisiae deletion strains, locus YDR502C, strain sam2, stronger effect = lower value 0.988 | S. cerevisiae deletion strains, locus YEL061C, strain CIN8, stronger effect = lower value 0.989 | S. cerevisiae deletion strains, locus YER110C, stronger effect = lower value 0.986 | S. cerevisiae deletion strains, locus YER155C, strain BEM2, stronger effect = lower value 1 | S. cerevisiae deletion strains, locus YER167W, strain BCK2, stronger effect = lower value 0.988 | S. cerevisiae deletion strains, locus YGL078C, strain dbp3, stronger effect = lower value 0.995 | S. cerevisiae deletion strains, locus YGL086W, strain mad1, stronger effect = lower value 0.979 | S. cerevisiae deletion strains, locus YGL248W, strain PDE1, stronger effect = lower value 0.979 | S. cerevisiae deletion strains, locus YGR078C, strain PAC10, stronger effect = lower value 1.02 | S. cerevisiae deletion strains, locus YGR135W, strain pre9, stronger effect = lower value 0.992 | S. cerevisiae deletion strains, locus YGR229C, strain SMI1, stronger effect = lower value 1 | S. cerevisiae deletion strains, locus YGR252W, strain gcn5, stronger effect = lower value 0.989 | S. cerevisiae deletion strains, locus YHR030C, strain SLT2, stronger effect = lower value 0.963 | S. cerevisiae deletion strains, locus YHR079C, strain IRE1 (second series), stronger effect = lower value 0.987 | S. cerevisiae deletion strains, locus YHR094C, strain hxt1, stronger effect = lower value 0.996 | S. cerevisiae deletion strains, locus YHR129C, strain ARP1, stronger effect = lower value 0.994 | S. cerevisiae deletion strains, locus YHR200W, strain rpn10, stronger effect = lower value 0.988 | S. cerevisiae deletion strains, locus YIL066C, strain RNR3, stronger effect = lower value 0.985 | S. cerevisiae deletion strains, locus YIL073C, strain SPO22, stronger effect = lower value 0.995 | S. cerevisiae deletion strains, locus YIL125W, strain kgd1, stronger effect = lower value 0.993 | S. cerevisiae deletion strains, locus YIR030C, strain dcg1, stronger effect = lower value 0.988 | S. cerevisiae deletion strains, locus YJL095W, strain BCK1, stronger effect = lower value 1.01 | S. cerevisiae deletion strains, locus YJL134W, strain LCB3, stronger effect = lower value 0.987 | S. cerevisiae deletion strains, locus YJL168C, strain set2, stronger effect = lower value 0.992 | S. cerevisiae deletion strains, locus YJL187C, strain SWE1 (second series), stronger effect = lower value 0.985 | S. cerevisiae deletion strains, locus YJR043C, strain POL32, stronger effect = lower value 1 | S. cerevisiae deletion strains, locus YJR075W, strain HOC1, stronger effect = lower value 0.998 | S. cerevisiae deletion strains, locus YKL009W, strain mrt4, stronger effect = lower value 1.01 | S. cerevisiae deletion strains, locus YKL068W, stronger effect = lower value 0.991 | S. cerevisiae deletion strains, locus YKL085W, strain MDH1 (second series), stronger effect = lower value 0.989 | S. cerevisiae deletion strains, locus YKL085W, strain MDH1, stronger effect = lower value 0.989 | S. cerevisiae deletion strains, locus YKL190W, strain CNB1, stronger effect = lower value 0.997 | S. cerevisiae deletion strains, locus YKR001C, strain vps1, stronger effect = lower value 0.983 | S. cerevisiae deletion strains, locus YLR039C, strain RIC1, stronger effect = lower value 1.01 | S. cerevisiae deletion strains, locus YLR058C, strain SHM2, stronger effect = lower value 0.986 | S. cerevisiae deletion strains, locus YLR102C, strain apc9, stronger effect = lower value 0.996 | S. cerevisiae deletion strains, locus YLR262C, strain YPT6, stronger effect = lower value 1.02 | S. cerevisiae deletion strains, locus YLR268W, strain sec22, stronger effect = lower value 0.995 | S. cerevisiae deletion strains, locus YLR330W, strain CHS5, stronger effect = lower value 0.988 | S. cerevisiae deletion strains, locus YLR342W, strain FKS1 (second series), stronger effect = lower value 0.965 | S. cerevisiae deletion strains, locus YLR371W, strain rom2, stronger effect = lower value 0.987 | S. cerevisiae deletion strains, locus YLR418C, strain cdc73, stronger effect = lower value 1 | S. cerevisiae deletion strains, locus YML016C, strain PPZ1, stronger effect = lower value 0.999 | S. cerevisiae deletion strains, locus YML032C, strain rad52, stronger effect = lower value 0.98 | S. cerevisiae deletion strains, locus YML124C, strain tub3, stronger effect = lower value 0.985 | S. cerevisiae deletion strains, locus YMR078C, strain ctf18, stronger effect = lower value 0.981 | S. cerevisiae deletion strains, locus YMR223W, strain ubp8, stronger effect = lower value 0.993 | S. cerevisiae deletion strains, locus YMR263W, strain SAP30, stronger effect = lower value 1 | S. cerevisiae deletion strains, locus YMR307W, strain GAS1, stronger effect = lower value 1.03 | S. cerevisiae deletion strains, locus YNL067W, strain RPL9B, stronger effect = lower value 1.01 | S. cerevisiae deletion strains, locus YNL128W, strain TEP1, stronger effect = lower value 0.989 | S. cerevisiae deletion strains, locus YNL153C, strain GIM3, stronger effect = lower value 1 | S. cerevisiae deletion strains, locus YNL233W, strain BNI4, stronger effect = lower value 1 | S. cerevisiae deletion strains, locus YNL250W, strain rad50, stronger effect = lower value 0.987 | S. cerevisiae deletion strains, locus YNL271C, strain bni1, stronger effect = lower value 0.992 | S. cerevisiae deletion strains, locus YNL298W, strain CLA4, stronger effect = lower value 0.989 | S. cerevisiae deletion strains, locus YNL307C, strain MCK1, stronger effect = lower value 0.992 | S. cerevisiae deletion strains, locus YNL322C, strain KRE1, stronger effect = lower value 0.992 | S. cerevisiae deletion strains, locus YNR052C, strain pop2, stronger effect = lower value 0.975 | S. cerevisiae deletion strains, locus YOL006C, strain TOP1, stronger effect = lower value 1.03 | S. cerevisiae deletion strains, locus YOL012C, strain htz1 0.909 | S. cerevisiae deletion strains, locus YOL147C, strain pex11, stronger effect = lower value 0.991 | S. cerevisiae deletion strains, locus YOR061W, strain CKA2, stronger effect = lower value 0.992 | S. cerevisiae deletion strains, locus YOR069W, strain VPS5, stronger effect = lower value 0.97 | S. cerevisiae deletion strains, locus YOR136W, strain idh2, stronger effect = lower value 0.992 | S. cerevisiae deletion strains, locus YOR144C, strain elg1, stronger effect = lower value 0.994 | S. cerevisiae deletion strains, locus YOR184W, strain ser1, stronger effect = lower value 0.998 | S. cerevisiae deletion strains, locus YOR316C, strain cot1, stronger effect = lower value 0.989 | S. cerevisiae deletion strains, locus YPL055C, strain LGE1, stronger effect = lower value 1.03 | S. cerevisiae deletion strains, locus YPL241C, strain CIN2, stronger effect = lower value 0.997 | S. cerevisiae deletion strains, locus YPR119W, strain clb2, stronger effect = lower value 0.987 | S. cerevisiae deletion strains, locus YPR141C, strain kar3, stronger effect = lower value 0.988 | S. cerevisiae deletion strains, locus YPR163C, strain tif3, stronger effect = lower value 0.982 | S. cerevisiae deletion strains, locus YPR167C, strain met16, stronger effect = lower value 0.996 | S. cerevisiae deletion strains, strain wtn01, stronger effect = lower value 0.983 | S. cerevisiae strains, strain wild type, stronger effect = lower value 0.989
